Assay outcomes from PubChem.
GDH-TPI counter = GDH-TPI coupled enzyme inhibition counter-screen; GDH-TPI coupled enzyme counterscreen, NADH absorbance; inhibition, % at 4.8 µM; hit rate 1.2% among 360,000; in the data active means inhibition above about 30%
RecA splice inh = Mtb RecA intein splicing inhibition. P9WHJ3. cell-free RecA intein splicing, fluorescence. inhibition, % (test concentration not listed). hit rate 0.75% among 290,000. AID 2221; in the data active means inhibition above about 30%
Mtb FBA inh = inhibits M. tuberculosis FBA enzyme | hit rate 2.3% among 360,000 | purified M. tuberculosis FBA, fluorescence read-out | AID 588726 | inhibition, % at 1 µM | P9WQA3; in the data active means inhibition above about 27%
Rv3671c inh = inhibitors of M. tuberculosis serine protease Rv3671c | P9WHR9 | hit rate 0.048% among 320,000 | inhibition, % at 5.96 µM; in the data active means inhibition above about 38%;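 further: extracellular domain of Rv3671c used as enzyme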
Mtb bLac sens = beta-lactam sensitization of Mtb H37Rv; inhibition, % at 25 µM; M. tuberculosis H37Rv growth with meropenem, percent inhibition; hit rate 0.27% among 330,000; call rule not given here;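 further: growth measured after seven days incubation then overnight dye step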
Mtb UGM inh = inhibitors of M. tuberculosis UDP-galactopyranose mutase; inhibition, % at 10 µM; P9WIQ1; purified UGM, fluorescence polarization probe displacement; AID 504406; hit rate 0.06% among 320,000; in the data active means inhibition above about 10%, passing the limit was not always enough
Target sequence (P9WIQ1 whole entry, looked up): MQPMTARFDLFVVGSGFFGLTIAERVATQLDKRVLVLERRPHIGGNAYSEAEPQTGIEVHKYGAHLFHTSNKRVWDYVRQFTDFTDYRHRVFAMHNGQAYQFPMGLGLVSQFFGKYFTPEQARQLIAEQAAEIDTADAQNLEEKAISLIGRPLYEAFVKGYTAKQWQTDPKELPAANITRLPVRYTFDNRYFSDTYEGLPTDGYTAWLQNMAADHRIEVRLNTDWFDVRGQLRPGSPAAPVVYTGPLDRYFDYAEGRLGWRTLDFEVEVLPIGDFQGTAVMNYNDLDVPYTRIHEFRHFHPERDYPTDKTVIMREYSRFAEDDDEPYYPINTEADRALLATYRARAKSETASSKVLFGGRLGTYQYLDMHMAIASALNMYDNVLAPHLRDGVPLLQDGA
Hits are given with their value; - = inactive; . = not tested or not shown; + = active, no number. This is a sample that favours compounds with a hit; in the whole collection about 4% have one here.

SMILES | GDH-TPI counter | RecA splice inh | Mtb FBA inh | Rv3671c inh | Mtb bLac sens | Mtb UGM inh
CCn1cc(/C=C(\NC(=O)c2ccccc2)C(=O)NCCN2CCOCC2)c2ccccc21 | 48 | . | - | . | . | .
COc1ccc(Cc2c(-c3ccc(F)cc3)nc3c(C)cc(Br)cn23)c(C)c1 | . | . | - | . | . | .
O=C(NC1CCCCCC1)C1c2ccccc2C(=O)N1Cc1cccnc1 (stereo not drawn) | - | - | - | - | - | -
CSCC[C@H](NC(=O)c1ccc(OCC2CCCO2)cc1)c1nc2ccccc2[nH]1 (stereo partly drawn) | - | . | - | - | - | -
CC(C)(C)S(=O)N1Cc2cc(C(=O)NCC(F)(F)F)nc(-c3cccc(-c4cccc(F)c4)c3)c2[C@@H]1CCO (stereo partly drawn) | . | . | - | . | . | .
Clc1ccc(-c2nnc3n2-c2ccccc2SC3)cc1 | - | - | - | - | - | -
Cc1cc(Cl)c2oc(C(=O)N(C)Cc3nccn3C)c(C)c2c1 | - | - | - | . | . | .
C/C(=N/NC(=O)c1ccncc1)c1cc2ccc(O)cc2oc1=O | - | . | + | - | - | 42
CCOC(=O)c1cc2c(=O)n3ccccc3nc2n(Cc2ccccc2)c1=N | - | - | 79.1 | - | - | -
Cc1ccc(NC2CCCN(C(=O)c3cccc(-c4ncc[nH]4)c3)C2)cc1C (stereo not drawn) | - | - | - | - | - | -
Cc1ccc(C)c(OCC(=O)Nc2ccc(C(=O)O)cc2NC(=O)COc2cc(C)ccc2C)c1 | - | - | - | - | - | -
COc1cccc(OCCn2c(C)c(/C=N/n3cnnc3)c3ccccc32)c1 | 33.6 | - | - | - | - | -
NC(=S)c1cc2ccc(O)cc2oc1=O | - | - | + | . | . | .
CCc1nc2ccc(C(=O)NCCOc3ccc(OC)cc3)cn2c1N(CCC(C)C)CCN(C)C | - | . | - | . | . | .
Cc1cccc(NC(=O)CN2C(=O)N/C(=C\c3ccc(N4CCOCC4)cc3)C2=O)c1 | 30.9 | - | - | - | - | -
Cc1cccc(N2CCN(C3CCCCC3NS(=O)(=O)c3ccccc3)CC2C)c1 (stereo not drawn) | - | - | - | - | - | -
CCC(C)NC(=O)c1ccc(NC(=O)CC2SC(N3CCCC3)=NC2=O)cc1 (stereo not drawn) | - | . | - | - | - | -
CCn1cc(C(=O)NCCCN2CCN(C)CC2)c(=O)c2cc(S(=O)(=O)N3CCc4ccccc4C3)ccc21 | - | . | - | - | - | -
CCOc1cc2[nH]c(=S)n(CCCN(CC)CC)c(=O)c2cc1OCC | - | - | - | - | - | -
FC(F)(F)c1cnc(Sc2nnc(-c3cccs3)n2CC2CCCO2)c(Cl)c1 (stereo not drawn) | - | - | - | - | - | -
COc1cccc2c(=O)c3cccc(N)c3[nH]c12 | - | - | - | - | - | -
COc1ccc(-c2[nH]c(-c3ccc4c(c3)OCO4)nc2-c2ccccc2)cc1 | - | - | 80.3 | - | - | -
C=CCn1c(=N)c(C(=O)NCCCOC)cc2c(=O)n3ccccc3nc21 | - | - | + | - | - | -
O=C(O)C1CCc2sc3[nH]c(=S)n(-c4ccccc4)c(=O)c3c21 (stereo not drawn) | 33.8 | - | - | - | - | -
Oc1cc(O)cc(-c2cc3ccc(O)cc3o2)c1 | - | - | 177 | - | - | -
SMILES | GDH-TPI counter | RecA splice inh | Mtb FBA inh | Rv3671c inh | Mtb bLac sens | Mtb UGM inh
O=C(Nc1ccc2nn(-c3ccccc3)nc2c1)c1cccnc1 | 34.6 | - | - | - | - | -
CC(C)C(C)NC(=O)CN1C(=O)NC2(CCc3ccccc32)C1=O (stereo not drawn) | - | - | - | - | - | -
CCNC(=O)C1(C)CCN(C(=O)c2cc(F)ccc2C)C1 (stereo not drawn) | - | . | - | . | . | .
Cc1nc(N/N=C/c2ccc(O)cc2O)cc(N2CCOCC2)n1 | 64 | - | - | - | - | -
COc1ccccc1N1CCN(CC(=O)c2c(C)n(C)c3ccccc23)CC1 | - | - | - | - | - | -
COc1ccc(C2CC(c3cccc(F)c3)=NN2c2ccc(S(N)(=O)=O)cc2)cc1 (stereo not drawn) | - | . | + | . | . | .
O=C(NCCN1CCOCC1)c1ccc(NS(=O)(=O)c2cccc([N+](=O)[O-])c2)cc1 | - | - | - | - | - | .
CCN(CC)c1ccc(/C=C2/C(=O)NC(=O)N(CC3CCCO3)C2=O)cc1 (stereo not drawn) | 39.8 | - | - | - | - | -
N#Cc1nc(-c2ccc(OCc3ccc(Cl)cc3)cc2)oc1N1CCC(C(N)=O)CC1 | - | - | - | - | - | -
O=C(CC(=O)c1ccccc1)Nc1ccc(Cl)cc1 | - | - | - | - | - | -
Cc1ccc(-c2c(C#N)c(N)nc3c2CCCCC3)o1 | - | - | - | - | - | -
COc1cc(/C=N/NC(=O)C(=O)NCC2CCCO2)ccc1O (stereo not drawn) | 37.9 | - | - | - | - | -
COc1ccc(OC)c(S(=O)(=O)Nc2ccc(O)c3ccccc23)c1 | - | . | - | - | - | -
Cc1c(O)ccc2c3c(c(=O)oc12)CCCC3 | - | . | 193.3 | - | - | -
